Survival data for 89 molecules are collected here from PubChem BioAssay AID463173 (ICCB-Longwood Screening Facility, Harvard Medical School, 2010).

Among all 52,000 compounds or so, about 4,300 (8.3%) were called active. The list comes from a sample in which actives are over-represented; it also holds similar structures and randomly drawn compounds. A number with no mark means an inactive call. Cut-off read from the data, not from the text of the source: active = survival mostly below about 52% (no sharp cut-off); inactive = mostly above about 56%.

The assay relates to DeltatarO mutant. The assay can be described thus: growth inhibition of S. aureus wild type versus tarO mutant, primary screen, teichoic acid synthesis inhibitors, RN4220, OD600 (AID 463173). The note with it: OD600, 18 h, active compounds read low, screened at 18.75 µg/mL (by protocol).
Take `CCc1ccc(NC(=O)C(=O)NCCc2sc(-c3ccc(OC)c(OC)c3)nc2C)cc1`: the survival was 78%.

As to `CC(C)NC(=O)c1ccc(-n2c(-c3ccccc3)cc3c2CCCCC3)cc1`, the survival is 108%.

Turning to `Cc1ccccc1-c1nc(CS(=O)CC(=O)N2CCN(c3cc(Cl)ccc3C)CC2)c(C)o1` (centres undefined), the survival is 30% (active).

With `CCN(CC)CCCNC(=O)Cn1nc(N2CCN(c3ccccc3OC)CC2)ccc1=O`, the survival was 75%.

With `CCN(c1cccc(C)c1)S(=O)(=O)c1nnc(NC(=O)c2ccccc2Cl)s1`, the survival is 17% (active).

Turning to `O=C(c1ccccc1Cl)N(Cc1ccco1)Cc1ccco1`, the survival is 60%.

Take `CC(=O)Nc1nonc1-c1nnc(SCC(=O)Nc2cc(C)cc(C)c2)n1C`: the survival was 52%.

In the case of `Cc1cc2cc(CN(CC3COCCO3)S(=O)(=O)c3ccc(F)cc3)c(=O)[nH]c2cc1C` (centres undefined), the survival was 103%.

Turning to `Cc1cccc(OCC(=O)N(Cc2cccs2)c2ccc(Cl)cc2)c1C`, the survival is 61%.

Take `c1csc(-c2nc3ccccn3c2Nc2ccc3c(c2)OCCO3)c1`: the survival is 89%.

Take `COc1ccc(NC(=O)C2=CC(c3ccc4c(c3)OCO4)=NS(=O)(=O)N2C)cc1`: the survival is 88%.

With `CSc1ccccc1-c1nnc(NC(=O)c2ccc3c(c2)OCCO3)o1`, the survival was 119%.

For the molecule `Cc1ccc(C)c(N2CCN(C(=O)c3cc(C)nc4c3c(C)nn4-c3cccc(F)c3)CC2)c1`, the survival was 8% (active).

With `Cc1ccc(C)c(Cn2c(-c3cccs3)nc3ccccc32)c1`, the survival is -3% (active).

As for `O=C(NCC1CCCO1)C1CCCN1C(=O)Nc1ccc(Cl)cc1` (centres undefined), the survival was 84%.

Regarding `CC(=O)Nc1nonc1-c1nnc(SCc2ccccc2C)n1C`, the survival was 42% (active).

In the case of `CN1C(C(=O)c2ccccc2)=C(NC(=O)c2ccccc2Br)c2ccccc2S1(=O)=O`, the survival was 63%.

As for `CCOCCCNC(=O)CCC(=O)NNc1nc2ccccc2c2nc(-c3ccccc3)nn12`, the survival is 83%.

`Cc1cc(C)n(-c2nc3cc(Cl)ccc3nc2N2CCN(c3ccccc3F)CC2)n1`: the survival was 98%.

On to `CC(C)CCNC(=O)CSc1c2c(nc3ccc(Cl)cc13)CCCC2`, for which the survival was 51% (active).

Consider `COc1cc(OC)cc(C(=O)Nc2ccc3oc(-c4ccccc4C)nc3c2)c1`, for which the survival was 34% (active).

With `Cc1nn(Cc2ccc(Cl)cc2)c(C)c1NC(=O)c1noc2c1CCc1ccccc1-2`, the survival is 31% (active).

Consider `CCn1c(=O)cc(SCC(=O)Nc2ccc(C)c(F)c2)c2ccccc21`, for which the survival is 89%.

Regarding `Cc1ccc(C)c(N2CCN(C(=O)c3cccc(-n4c(C)nc5cccnc54)c3)CC2)c1`, the survival is 78%.

On to `Cc1cccc(NC(=O)CSc2nc(=O)n(CCN3CCOCC3)c3c2CCC3)c1`, for which the survival is 86%.

`Nc1nc2nc(-c3ccccc3)cc(=O)n2[nH]1`: the survival is 84%.

Turning to `CCN(c1ccccc1)S(=O)(=O)c1nnc(NC(=O)COc2ccc(OC)cc2)s1`, the survival was 55%.

For `CCOC(=O)c1c(NC(=O)c2cc3nc(-c4ccc(Br)cc4)cc(C(F)(F)F)n3n2)sc(C(C)=O)c1C`, the survival was 83%.

Regarding `COc1cccc(C(=O)NC2=NC(c3ccccc3F)CC(=O)N2)c1` (centres undefined), the survival is 75%.

Regarding `CC1CCc2c(sc3ncnc(NCCOCCO)c23)C1` (centres undefined), the survival was 98%.

Turning to `COc1ccc(-n2ccnc(NCCc3ccccc3)c2=O)cc1OC`, the survival was 102%.

As to `CCOc1ccc(NC(=O)c2ccc3c(SCC(=O)O)c4c(nc3c2)CCC4)cc1`, the survival is 90%.

As to `CC1CCc2c(nc3ncnn3c2NCCN(C)C)C1` (centres undefined), the survival was 88%.

On to `Cc1ccc(CNC(=O)c2ccc3c(O)c(S(=O)(=O)c4ccc(Cl)cc4)c(=O)[nH]c3c2)cc1`, for which the survival was 84%.

In the case of `COc1cccc(Nc2nc3ccc(C(=O)c4ccccc4)cc3n3c(C)nnc23)c1`, the survival is 85%.

Turning to `COc1cccc(NC(=O)/C(C#N)=C\c2cn(Cc3ccc(C)cc3)c3ccccc23)c1`, the survival was 90%.

Turning to `COc1cccc(CNC(=O)c2cc(S(=O)(=O)N3CCCCC3)cn2C)c1`, the survival is 0% (active).

Take `Cc1ccc(Sc2ccc(N3CCC(C(=O)Nc4ccc(Cl)cc4)CC3)nn2)cc1`: the survival is 72%.

Take `COc1cccc(CNC(=O)c2nn(-c3ccccc3Cl)nc2CO)c1`: the survival is 85%.

For the molecule `CCCCCc1c(O)c2ccccc2[nH]c1=O`, the survival was 103%.

On to `CCOC(=O)c1cccc(NC(=O)c2ccc3c(Cl)c4c(nc3c2)CCC4)c1`, for which the survival was 41% (active).

With `CCC1CN(C(=O)N2CCC(C(=O)NCc3ccc(OC)cc3OC)CC2)c2cc(C)ccc2O1` (centres undefined), the survival was 79%.

Turning to `COc1ccc(OC)c(NS(=O)(=O)c2ccc3[nH]c4c(c3c2)CCCCC4)c1`, the survival is 77%.

For the molecule `Cc1ccc(CCNC(=O)c2ccc(CSCc3ccccc3C)o2)cc1`, the survival is 32% (active).

As for `COc1ccc(-n2nnc(C(=O)Nc3ccccc3F)c2N)cc1`, the survival is 68%.

As for `C=CCNc1nc(-c2ccccc2)cs1`, the survival is 97%.

As to `Fc1ccc(Cc2cn3cc(-c4ccc(F)cc4)nc3s2)cc1`, the survival is 61%.

Consider `Cn1c(C(=O)Nc2cccc(C(F)(F)F)c2)cc2c(=O)n3ccccc3nc21`, for which the survival is 98%.

Regarding `Cc1ccc(NC(=O)CSc2nc3c([nH]c4ccccc43)c(=O)n2-c2ccccc2)c(C)c1`, the survival is 96%.

For the molecule `COc1ccc(-c2csc(N(CC(C)C)C(=O)c3cccs3)n2)cc1`, the survival is 76%.

In the case of `O=c1ccn2c(n1)OC1C(O)C(CO)OC12` (centres undefined), the survival was 83%.

Take `CCN(CC)CCCNC(=O)CN1C(=O)COc2ccc(S(=O)(=O)N3CCC(C)CC3)cc21`: the survival was 101%.

With `COc1ccc(C(=O)Nc2ccc3oc(-c4ccc(OC)cc4)nc3c2)cc1`, the survival is 60%.

Regarding `Cc1ccc(CSc2nc(-c3cccs3)ccc2C#N)cc1`, the survival is 25% (active).

Turning to `COc1cccc(C(=O)N2c3ccc(C)cc3C(C)(c3ccccc3)CC2(C)C)c1` (centres undefined), the survival is -5% (active).

For the molecule `CCCNC(=O)CSc1cn(CC(=O)N2CCCCCC2)c2ccccc12`, the survival is 84%.

As for `CCc1ccccc1NC(=O)C1CCN(c2nn3c(=O)cc(C)nc3s2)CC1`, the survival is 81%.

For the molecule `Cc1cc(NC(=O)CSc2nc(-c3ccccc3F)nc3c2c(=O)n(C)c(=O)n3C)no1`, the survival is 86%.

On to `Cc1c(Cl)ccc2sc(N3CCN(C(=O)CS(=O)(=O)c4ccccc4)CC3)nc12`, for which the survival was 106%.

Take `CCOc1ccc(/C=C/C(=O)Nc2sc3c(c2C(=O)OC)CCCC3)cc1`: the survival was 110%.

Regarding `Cc1ccc2oc(-c3ccc(C)c(NC(=O)c4ccc(C(C)(C)C)cc4)c3)nc2c1`, the survival was 136%.

Take `COc1ccc(C2=CC(c3cccc(C)c3)n3nnnc3N2)cc1` (centres undefined): the survival was 84%.

As to `CCc1ccc(N=C2NC(=O)CC(C(=O)Nc3ccc(OC)cc3)S2)cc1` (centres undefined), the survival is 87%.

For `CCOc1ccc(CNCc2c(C(=O)O)n(Cc3ccc(OC)cc3)c3ccccc23)cc1`, the survival is 82%.

Turning to `O=C(CSc1ccccc1)N1CCc2c([nH]c3ccccc23)C1c1ccc(Cl)cc1` (centres undefined), the survival is 52% (active).

In the case of `COc1ccc(-c2cn3nc(N4CCCC(C(=O)Nc5cc(C)ccc5C)C4)sc3n2)cc1` (centres undefined), the survival was 76%.

`CCCCN(C)c1ncnc2c1cnn2-c1cccc(Cl)c1`: the survival was 101%.

`Cc1cc(C)c2c(=O)cc(CSCC(=O)Nc3ccccc3Cl)[nH]c2c1`: the survival was 90%.

Consider `O=C(CN1C(=O)C(c2ccc(F)cc2)=NC12CCCCCC2)Nc1ccc(F)c(Cl)c1`, for which the survival was 40% (active).

Consider `COc1ccc(CNC(=O)CSc2c3c(nc4ccc(Cl)cc24)CCCC3)cc1`, for which the survival is 77%.

With `CCN1CCN(CCC(=O)Nc2ccc(OC)cc2)CC1`, the survival is 97%.

With `Cc1ccc2onc(CNC(=O)Nc3cc(F)ccc3F)c2c1`, the survival was 49%.

For `CCSc1ncc(Cl)c(C(=O)Nc2nc3ccc(Cl)cc3s2)n1`, the survival is 100%.

Turning to `CN(C)c1ccc(CNC(=O)c2ccccc2NC(=O)c2nsc3ccccc23)cc1`, the survival is 73%.

On to `COc1ccc(N2CCN(CC(O)COc3c(OC)cccc3OC)CC2)cc1` (centres undefined), for which the survival is 71%.

On to `NCc1nc2cccnc2n1Cc1ccccc1Cl`, for which the survival is 81%.

In the case of `Cc1ccc(NC(=O)C2CCCN2S(=O)(=O)c2ccc3c(c2)n(C)c(=O)c(=O)n3C)cc1` (centres undefined), the survival was 87%.

As for `O=C(CSc1nc2ccccc2n1CC(=O)N1CCCC1)N1CCCCC1`, the survival was 85%.

Turning to `O=C(CCn1c(=O)c2cccn2c2cccnc21)N1CCN(c2ccc(F)cc2)CC1`, the survival was 88%.

`COc1ccc(-c2nnc(SCC(=O)Nc3cccc(Cl)c3C)nc2-c2ccc(OC)cc2)cc1`: the survival is 89%.

As to `CCN1CC=C2C(C1)C(c1ccc(Cl)s1)C(C#N)=C(N)C2(C#N)C#N` (centres undefined), the survival was 105%.

On to `CCOc1ccc(NC(=O)c2oc3ccccc3c2NC(=O)C2CCCCC2)cc1`, for which the survival is 103%.

For `CC(C)Nc1nc2c(S(=O)(=O)c3cccc(Cl)c3)nnn2c2ccsc12`, the survival was 70%.

Regarding `Cc1ccn2c(NC(=O)c3cccc(Cl)c3)c(-c3ccccc3)nc2c1`, the survival is 65%.

Consider `COc1ccc(Cn2c(CO)cnc2SCC(=O)NCc2ccco2)cc1`, for which the survival is -5% (active).

Turning to `COc1ccc(OCC(=O)Nc2nnc(S(=O)(=O)N3CCCCCC3)s2)cc1`, the survival is 76%.

Take `O=C(NCCc1ccccc1)C(=O)NCC(c1ccco1)S(=O)(=O)c1cccs1` (centres undefined): the survival was 94%.

With `CC(C)c1ccc(N2C(=O)N(Cc3ccccc3Cl)c3ccccc3S2(=O)=O)cc1`, the survival is 86%.

On to `O=C(c1ccc2c(c1)CCN2S(=O)(=O)c1ccccc1)N1CCN(c2cccc(Cl)c2)CC1`, for which the survival is 45%.
